High-throughput results: PubChem BioAssay, several laboratories
In the library only some 27% were active in any assay of this set; here they are far more common.
sEH activator = soluble epoxide hydrolase activators, primary screen, biochemical, human sEH; Bifunctional epoxide hydrolase 2 (Homo sapiens), P34913; purified human sEH enzymatic activity, activator screen; activation, % at 2 µM; 91,000 compounds, 0.04% hits; AID 717, 2007; in the data active = activation above about 37%
Target sequence (P34913 whole entry, looked up): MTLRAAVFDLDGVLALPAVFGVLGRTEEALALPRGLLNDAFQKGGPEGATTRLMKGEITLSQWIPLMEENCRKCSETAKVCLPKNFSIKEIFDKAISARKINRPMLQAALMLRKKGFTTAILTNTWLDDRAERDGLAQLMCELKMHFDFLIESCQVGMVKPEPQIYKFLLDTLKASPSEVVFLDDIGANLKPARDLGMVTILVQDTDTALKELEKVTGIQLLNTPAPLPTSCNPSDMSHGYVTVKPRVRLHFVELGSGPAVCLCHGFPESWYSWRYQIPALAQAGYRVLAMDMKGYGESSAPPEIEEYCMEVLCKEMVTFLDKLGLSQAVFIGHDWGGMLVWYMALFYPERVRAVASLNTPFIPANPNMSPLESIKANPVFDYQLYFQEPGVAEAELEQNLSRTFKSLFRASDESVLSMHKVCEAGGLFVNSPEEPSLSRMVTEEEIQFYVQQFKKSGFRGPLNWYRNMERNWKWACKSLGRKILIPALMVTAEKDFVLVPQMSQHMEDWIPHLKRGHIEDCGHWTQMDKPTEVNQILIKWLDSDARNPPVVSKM
CYP2C19 inh = blockers of cytochrome P450 2C19 activity – biochemical, luminescence, ADME assay, primary screen; CYP2C19 Supersomes, luciferin-H EGE luminescence, 30 min; inhibition, % at 5 µM; 96,000 compounds, 21% hits; AID 778, 2007;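 active = CYP2C19 inhibition above a set limit at 5 µM in the primary screen, cut at about 50% in these data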
sEH inhibitor = soluble epoxide hydrolase inhibitors, primary screen, biochemical, human sEH; 91,000 compounds, 0.34% hits; inhibition, % at 2 µM; Bifunctional epoxide hydrolase 2 (Homo sapiens), P34913; recombinant human sEH enzymatic activity assay; in the data active = inhibition above about 80%
CYP2C19 act = human CYP2C19 activators, primary screen, biochemical, luminescence; recombinant CYP2C19, luciferin-H EGE luminescence; hits give high values; 0 = fully inhibited enzyme, 1 = untreated enzyme; activation factor at 5 µM; 96,000 tested, under 10 active;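 active = activation factor of at least 2 at 5 µM in the primary screen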
CYP2C9 act = human CYP2C9 activators, primary screen, biochemical, luminescence | Cytochrome P450 2C9 (Homo sapiens), P11712 | recombinant CYP2C9, luciferin-H conversion; hits give high values; factor 1 = untreated enzyme, 0 = blocked | activation factor at 5 µM | 96,000 compounds, 1.4% hits | AID 1024, 2008;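 active = activation factor of 2 or more for CYP2C9 at a 5 µM dose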
CYP2C9 inhib = blockers of cytochrome P450 2C9 activity – biochemical, luminescence, ADME assay, primary screen. AID 777, 2007. inhibition, % at 5 µM. P11712. CYP2C9 Supersomes, luciferin-H conversion. 96,000 compounds, 20% hits;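 active = blocking of liver enzyme CYP2C9 beyond about 50% at 5 µM, limit read from the data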
Numbers stand for hits; i = inactive; nt = not tested or not shown.

SMILES	sEH activator	CYP2C19 inh	sEH inhibitor	CYP2C19 act	CYP2C9 act	CYP2C9 inhib
CCOC(=O)C1=C(C)N(c2ccccc2)C(=O)C1	i	nt	i	nt	nt	nt
Cc1ccn2cc(CCNS(=O)(=O)c3ccc(F)c(C(F)(F)F)c3)nc2c1	i	i	i	i	i	i
COc1ccccc1-c1nc(C#N)c(N2CCN(C(c3ccccc3)c3ccccc3)CC2)o1	i	i	i	i	i	i
CCOc1cc(C(=O)NC(C)COC)cc(OCC)c1OCC (stereo unspecified)	i	i	i	i	i	i
CCn1cc(C(=O)Nc2ccc3c(c2)OCCO3)c2cc(OC)c(OC)cc2c1=O	i	i	i	i	i	i
COc1ccc2c(C)cc(N3CCN(c4ccc(F)cc4)CC3)nc2c1	i	83	i	i	2.3	i
Cc1cccc(NC(=S)N(C)C2(c3ccccc3Cl)CCCCC2=O)c1 (stereo unspecified)	i	97	i	i	i	68
O=C(O)CC(NC(=S)NCc1ccccc1)C(=O)O (stereo unspecified)	i	i	i	i	i	62.5
Brc1c(CSc2nnc(-c3ccco3)o2)nc2ccccn12	i	77.8	i	i	2.2	i
CS(=O)(=O)N1CCN(Cc2ccccc2C(F)(F)F)CC1	i	73.3	i	i	i	i
Cc1nc(CC(=O)c2ccc(O)cc2O)cs1	i	i	i	i	i	i
O=C(C1CCN(S(=O)(=O)c2cnc[nH]2)CC1)N1CCn2c1nc1ccccc12	i	60.5	i	i	i	64.1
O=C(CSc1nnc(-c2ccccc2Cl)n1Cc1ccco1)Nc1ccc2c(c1)OCCO2	i	90	i	i	i	93
COc1cc2c(cc1NC(=O)c1cc(-c3cccnc3)nc3ccc(C)cc13)oc1ccccc12	i	i	i	i	i	75
O=P(Cc1ccccn1)(c1ccccc1)c1ccccc1	i	i	i	i	i	i
O=S(=O)(c1ccc2oc3ccc(S(=O)(=O)N4CCCC4)cc3c2c1)N1CCCC1	i	nt	i	nt	nt	nt
CN1c2ccsc2C(O)=C(C(=O)Nc2ccccc2)S1(=O)=O	nt	i	nt	i	i	73
CC(OC(=O)c1nsc(Cl)c1Cl)C(=O)NCc1ccc2c(c1)OCO2 (stereo unspecified)	i	i	i	i	i	92.3
O=C(c1ccc(NC(=O)C2(c3ccccc3)CCOCC2)cc1)N1CCOCC1	i	i	i	i	i	i
CCCCOc1ccc(-c2nnn(CC(=O)NCCc3c[nH]c4ccccc34)n2)cc1	i	i	i	i	i	i
CC(=O)c1c(C)nc(-c2ccccc2)nc1NC(=O)C(C)C	i	i	i	i	i	74
COc1ccc(C)cc1S(=O)(=O)N(C)CC(=O)Nc1ccccc1	i	91	i	i	i	90
Cc1cccc(OC2(c3ccccc3)OC(=O)c3ccccc32)c1C (stereo unspecified)	i	i	i	i	i	83
CCn1c(SCC(=O)Nc2cccc(OC)c2)nnc1-c1ccc(Cl)cc1	i	i	i	i	i	i
CCOC(=O)NC(=O)CN1C(=O)NC(C)(c2ccccc2)C1=O (stereo unspecified)	i	i	i	i	i	i
SMILES	sEH activator	CYP2C19 inh	sEH inhibitor	CYP2C19 act	CYP2C9 act	CYP2C9 inhib
O=C(CCC(=O)NC1CCCCCC1)Nc1nnc(C(F)(F)F)s1	i	i	i	i	i	66.0
COc1ccccc1N(CC(=O)Nc1ccccc1C(=O)NC(C)C)S(C)(=O)=O	i	i	i	i	i	i
COc1ccc(C(C(=O)NC2CCCC2)N(C(=O)c2ccoc2C)c2ccc(C)cc2)cc1 (stereo unspecified)	i	50	i	i	i	73
COc1ccc(CN2C(=O)[C@@H]3C(c4ccccc4Cl)=NO[C@@H]3C2=O)cc1	i	87	i	i	i	70
Cc1ccc(NC(=O)CS(=O)Cc2nc(-c3ccc(C)cc3)oc2C)cc1 (stereo unspecified)	i	i	i	i	i	60
CCC(O)c1cc2c(cc1NC(=O)c1ccc(C)cc1)OCCO2 (stereo unspecified)	i	64	i	i	i	76
CC1CN(c2ccc(Oc3ccccc3)cc2)c2nc3c(c(=O)[nH]c(=O)n3C)n2C1 (stereo unspecified)	i	i	i	i	i	i
COc1ccc(Br)cc1-c1noc(-c2ccncc2)n1	i	i	i	i	i	i
Cc1occc1C(=O)NC(C)c1ccc2c(c1)OCO2 (stereo unspecified)	i	62.0	i	i	i	i
CNC(=S)Nc1cc(OC)ccc1OC	i	i	i	i	i	i
COc1cc(NC(=O)Cc2ccccc2OC)cc(OC)c1	i	51	i	i	i	i
CCOc1ccc(N=C(NC#N)SC)cc1	i	70	i	i	i	i
CCCCn1nnnc1SCC(=O)Nc1ccc2c(c1)OCCO2	i	67	i	i	i	59
O=C1CCCc2c1cc(C(=O)Nc1ccc(Cl)cn1)c(=O)n2-c1ccccc1	i	i	i	i	i	78
O=C(Nc1cc2c(cc1Cl)OCCO2)c1ccco1	i	nt	i	nt	nt	nt
C=CCSC1=C(C#N)C(c2ccccc2Cl)CC(=O)N1 (stereo unspecified)	i	73	i	i	i	i
COc1ccc(Cc2nnc(NC(=O)c3cccc([N+](=O)[O-])c3C)s2)cc1	i	i	i	i	i	i
CCCCOc1ccc(S(=O)(=O)Nc2cccnc2)cc1	i	61	i	i	i	89
CC1C(=O)C(C)C(c2ccc3c(c2)OCO3)NC1c1ccc2c(c1)OCO2 (stereo unspecified)	i	97.4	i	i	i	72.5
COc1ccc(C2OC(=O)CC2C(=O)N2CCN(c3cc(Cl)ccc3C)CC2)cc1OC (stereo unspecified)	nt	73	nt	i	i	85
COc1ccc(NC(=O)c2sccc2SCc2cccc(C(F)(F)F)c2)cc1	i	50	i	i	i	69
CCn1c(=N)n(CCOc2ccc(OC)cc2)c2ccccc21	i	i	i	i	i	i
CCCCC(=O)c1ccc(O)cc1O	i	nt	i	nt	nt	nt
Cc1sc(NC(=O)c2ccc(OCC(C)C)cc2)c(C(N)=O)c1-c1ccc(Cl)cc1Cl	i	i	i	i	i	68
COc1ccccc1N1CCN(C(=O)COc2ccc(C)cc2Br)CC1	i	i	i	i	i	i
O=S(=O)(NC1CC1)c1ccc(S(=O)(=O)N2CCc3ccccc32)cc1	i	72	i	i	i	82
CSc1cccc(NC(=O)C2CCN(S(=O)(=O)c3ccc(F)cc3)CC2)c1	i	i	i	i	i	i
